± gives the standard deviation of the averaged measurements.
Test system: E. coli BW25113 marRABp lux reporter
Assay: promoter activity interaction Z-score (Lux/OD deviation from empty-vector control); higher = stronger promoter induction by the compound
Experimental: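 E. coli BW25113 (wild type or ΔmarA/ΔsoxS/Δrob) carrying pTU175 luxCDABE promoter reporters was grown in LB in 384-well plates at 37°C with each of 94 compounds at 4 two-fold concentrations, in biological duplicates. Luminescence and OD600 were read every 30 min for 12 h and integrated as AUC over 8 h (0-8 h WT, 1-9 h mutants). Lux AUC was divided by OD AUC; the interaction score is the residual of a Huber robust fit of each promoter against the empty-vector control, then Z-transformed per promoter.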

CC1(C)S[C@@H]2[C@H](/N=C/N3CCCCCC3)C(=O)N2[C@H]1C(=O)O [Mecillinam]
promoter activity interaction Z-score (0.0081 µg/ml, genetic background: wild type): 0.0167 ± 0.096
promoter activity interaction Z-score (0.0081 µg/ml, genetic background: ΔmarA): -0.0228 ± 0.035
promoter activity interaction Z-score (0.0081 µg/ml, genetic background: Δrob): 0.0796 ± 0.13
promoter activity interaction Z-score (0.0081 µg/ml, genetic background: ΔsoxS): -0.119 ± 0.16
promoter activity interaction Z-score (0.016 µg/ml, genetic background: wild type): -0.158 ± 0.16
promoter activity interaction Z-score (0.016 µg/ml, genetic background: ΔmarA): -0.0902 ± 0.12
promoter activity interaction Z-score (0.016 µg/ml, genetic background: Δrob): 0.334 ± 0.2
promoter activity interaction Z-score (0.016 µg/ml, genetic background: ΔsoxS): -0.0159 ± 0.17
promoter activity interaction Z-score (0.033 µg/ml, genetic background: wild type): 0.203 ± 0.034
promoter activity interaction Z-score (0.033 µg/ml, genetic background: ΔmarA): 0.119
promoter activity interaction Z-score (0.033 µg/ml, genetic background: Δrob): 1.33
promoter activity interaction Z-score (0.033 µg/ml, genetic background: ΔsoxS): 0.151 ± 0.51

CC(=O)[C@H]1CC[C@H]2[C@@H]3CCC4=CC(=O)CC[C@]4(C)[C@H]3CC[C@]12C [Progesterone]
promoter activity interaction Z-score (19.7 µg/ml, genetic background: wild type): -0.0683 ± 0.075
promoter activity interaction Z-score (19.7 µg/ml, genetic background: ΔmarA): 0.0187 ± 0.17
promoter activity interaction Z-score (19.7 µg/ml, genetic background: Δrob): -0.191 ± 0.093
promoter activity interaction Z-score (19.7 µg/ml, genetic background: ΔsoxS): 0.0521 ± 0.092
promoter activity interaction Z-score (39.3 µg/ml, genetic background: wild type): -0.275 ± 0.28
promoter activity interaction Z-score (39.3 µg/ml, genetic background: ΔmarA): -0.0815 ± 0.0053
promoter activity interaction Z-score (39.3 µg/ml, genetic background: Δrob): -0.249 ± 0.035
promoter activity interaction Z-score (39.3 µg/ml, genetic background: ΔsoxS): -0.155 ± 0.11
promoter activity interaction Z-score (78.6 µg/ml, genetic background: wild type): -0.102 ± 0.22
promoter activity interaction Z-score (78.6 µg/ml, genetic background: ΔmarA): -0.0516 ± 0.038
promoter activity interaction Z-score (78.6 µg/ml, genetic background: Δrob): -0.252 ± 0.24
promoter activity interaction Z-score (78.6 µg/ml, genetic background: ΔsoxS): -0.3 ± 0.093
promoter activity interaction Z-score (157.2 µg/ml, genetic background: wild type): -0.0485 ± 0.46
promoter activity interaction Z-score (157.2 µg/ml, genetic background: ΔmarA): 0.0739 ± 0.13
promoter activity interaction Z-score (157.2 µg/ml, genetic background: Δrob): -0.505 ± 0.15
promoter activity interaction Z-score (157.2 µg/ml, genetic background: ΔsoxS): -0.178 ± 0.15

CN(C)C(=N)NC(=N)N [Metformin]
promoter activity interaction Z-score (20.7 µg/ml, genetic background: wild type): -0.244 ± 0.08
promoter activity interaction Z-score (20.7 µg/ml, genetic background: ΔmarA): 0.0455 ± 0.11
promoter activity interaction Z-score (20.7 µg/ml, genetic background: Δrob): -0.139 ± 0.14
promoter activity interaction Z-score (20.7 µg/ml, genetic background: ΔsoxS): -0.145 ± 0.0015
promoter activity interaction Z-score (41.4 µg/ml, genetic background: wild type): -0.1 ± 0.072
promoter activity interaction Z-score (41.4 µg/ml, genetic background: ΔmarA): -0.132 ± 0.1
promoter activity interaction Z-score (41.4 µg/ml, genetic background: Δrob): -0.0299 ± 0.073
promoter activity interaction Z-score (41.4 µg/ml, genetic background: ΔsoxS): -0.0239 ± 0.17
promoter activity interaction Z-score (82.8 µg/ml, genetic background: wild type): -0.104 ± 0.063
promoter activity interaction Z-score (82.8 µg/ml, genetic background: ΔmarA): -0.195 ± 0.23
promoter activity interaction Z-score (82.8 µg/ml, genetic background: Δrob): -0.113 ± 0.043
promoter activity interaction Z-score (82.8 µg/ml, genetic background: ΔsoxS): -0.0656 ± 0.052
promoter activity interaction Z-score (165.6 µg/ml, genetic background: wild type): -0.551 ± 0.065
promoter activity interaction Z-score (165.6 µg/ml, genetic background: ΔmarA): -0.242 ± 0.025
promoter activity interaction Z-score (165.6 µg/ml, genetic background: Δrob): -0.0241 ± 0.2
promoter activity interaction Z-score (165.6 µg/ml, genetic background: ΔsoxS): 0.145 ± 0.22

— the supplement of paper PMC12282887
